Among all 400,000 compounds or so, about 2,100 (0.53%) were called active. Not shown: some 14% with an inconclusive outcome. How the calls were made is not given here. This excerpt belongs to a sample that is enriched for actives.

From ChEMBL document CHEMBL1201862, “PubChem BioAssay data set” (2004) come the findings set out here.

The target of this experiment is Ataxin-2 (Homo sapiens) (UniProt Q99700). Description: qHTS for Inhibitors of ATXN expression. In kind it is functional. In general terms: qHTS replaces the single test concentration by a dilution series.
Ataxin-2 (Homo sapiens), sequence (Q99700 whole entry): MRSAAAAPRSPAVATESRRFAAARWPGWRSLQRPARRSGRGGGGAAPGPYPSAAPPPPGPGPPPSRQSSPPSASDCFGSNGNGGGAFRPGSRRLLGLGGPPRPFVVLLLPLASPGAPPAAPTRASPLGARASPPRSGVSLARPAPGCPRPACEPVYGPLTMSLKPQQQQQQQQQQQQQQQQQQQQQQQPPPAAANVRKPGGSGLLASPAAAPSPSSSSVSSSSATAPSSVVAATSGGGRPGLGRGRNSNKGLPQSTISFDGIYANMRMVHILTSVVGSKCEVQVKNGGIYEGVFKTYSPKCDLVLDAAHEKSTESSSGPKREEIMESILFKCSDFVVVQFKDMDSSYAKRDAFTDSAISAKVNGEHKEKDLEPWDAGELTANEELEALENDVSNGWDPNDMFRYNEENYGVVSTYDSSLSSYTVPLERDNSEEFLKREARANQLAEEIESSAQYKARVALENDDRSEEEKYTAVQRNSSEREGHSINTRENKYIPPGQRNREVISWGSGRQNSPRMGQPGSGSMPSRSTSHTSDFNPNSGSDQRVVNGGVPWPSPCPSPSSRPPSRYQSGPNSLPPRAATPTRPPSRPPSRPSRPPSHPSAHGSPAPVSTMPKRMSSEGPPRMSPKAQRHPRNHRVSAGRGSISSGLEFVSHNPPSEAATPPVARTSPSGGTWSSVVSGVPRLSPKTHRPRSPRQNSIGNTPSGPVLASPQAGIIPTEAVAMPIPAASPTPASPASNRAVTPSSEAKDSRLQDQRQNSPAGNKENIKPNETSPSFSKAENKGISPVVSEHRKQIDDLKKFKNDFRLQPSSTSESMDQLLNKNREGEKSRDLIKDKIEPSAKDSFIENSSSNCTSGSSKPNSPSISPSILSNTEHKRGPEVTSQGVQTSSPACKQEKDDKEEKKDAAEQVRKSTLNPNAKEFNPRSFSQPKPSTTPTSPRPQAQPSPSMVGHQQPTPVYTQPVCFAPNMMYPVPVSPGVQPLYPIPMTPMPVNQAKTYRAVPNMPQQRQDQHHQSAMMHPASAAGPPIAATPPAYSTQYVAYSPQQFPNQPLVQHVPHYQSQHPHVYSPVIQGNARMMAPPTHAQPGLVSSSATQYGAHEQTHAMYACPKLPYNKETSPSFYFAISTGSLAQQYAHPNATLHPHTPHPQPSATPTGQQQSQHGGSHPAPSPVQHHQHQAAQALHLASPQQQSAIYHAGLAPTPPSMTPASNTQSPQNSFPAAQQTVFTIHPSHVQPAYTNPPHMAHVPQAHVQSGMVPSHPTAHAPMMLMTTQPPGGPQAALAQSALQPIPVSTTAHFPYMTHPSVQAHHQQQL
As to `CCN(CC)S(=O)(=O)c1ccc(C(=O)OCCN2C(=O)c3cccc4c(N5CCOCC5)ccc(c34)C2=O)cc1`, the Potency result was “inactive”.

`Cc1ccc(Nc2cc(C)c(O)c(C)c2)cc1`: the Potency result was “inactive”.

Turning to `Nc1c(Cl)c(Cl)nc(C(=O)OCC(=O)NCc2ccccc2)c1Cl`, the Potency entry was “inactive”.

For `CC(C)C[C@H](NC(=O)c1[nH]cnc1C(=O)N[C@@H](Cc1ccccc1)C(=O)OC(C)(C)C)C(=O)OC(C)(C)C`, the Potency was 25.1 µM (active).

With `COc1ccc(CCn2c(=S)[nH]c3cc(C(=O)NCc4ccco4)ccc3c2=O)cc1OC`, the Potency was 28.2 µM (active).

For the compound `Cc1ccc(S(=O)(=O)c2cc3c(=O)n4ccccc4nc3n(Cc3ccco3)c2=N)cc1`, the Potency entry is “inactive”.

On to `O=C(CCl)/N=c1\sccn1Cc1ccccc1Cl`, for which the Potency is 31.6 µM (active).

`O=C(C1CCCO1)N(c1ccc(F)cc1)C1C=CS(=O)(=O)C1` (configuration not stated): the Potency result is “inactive”.

Turning to `O=C(c1cccs1)N1CCN(C(=O)c2cccs2)C1=S`, the Potency was 39.8 µM (active).

Consider `CCCCN(C)CC(O)Cn1cc(/C=C/C(=O)c2ccc(Br)cc2)c2ccccc21` (configuration not stated), for which the Potency result is “inactive”.

`FC(F)Sc1ccc(NC(=S)N2CCN(c3ccccn3)CC2)cc1`: the Potency entry is “inactive”.

As for `COc1ccc(C(=O)/C=C/C(=O)N(CC(=O)NCCC(C)C)Cc2cccs2)c(O)c1`, the Potency is 31.6 µM (active).

Take `CCCCn1nnnc1C(c1cc2ccccc2o1)N(CCN(C)C)Cc1ccccc1` (configuration not stated): the Potency was 28.2 µM (active).

As for `CC(C)Nc1ccc(Nc2ccnc3cc4ccccc4cc23)cc1`, the Potency was 31.6 µM (active).

Regarding `COC(=O)C(=O)C/C(=N/Nc1ncnc2ccccc12)c1ccc(Cl)cc1`, the Potency result is “inactive”.

As for `CCOC(=O)C1=C(C)NC(=O)NC1c1ccc(N2CCC(c3ccccc3)=N2)cc1` (configuration not stated), the Potency result is “inactive”.

Take `O=c1c2ccccc2nc(-c2ccccc2)n1O`: the Potency result was “inactive”.

For the compound `COc1ccc(CCC(=O)OCC(=O)Nc2c(C)n(C)n(-c3ccccc3)c2=O)cc1`, the Potency entry was “inactive”.

As for `CC(=O)Nc1ccc(S(=O)(=O)Nc2cccc3cccnc23)cc1`, the Potency result is “inactive”.

As to `O=C(NCCN1CCOCC1)c1cc2c(=O)n3ccccc3nc2n1Cc1ccccc1`, the Potency entry was “inactive”.

In the case of `Nc1ccccc1SC(C[N+](=O)[O-])c1ccccc1` (configuration not stated), the Potency is 39.8 µM (active).

As for `Cc1sc2nc(C(C)C)nc(SCC(=O)N3CCN(C(=O)c4ccco4)CC3)c2c1C`, the Potency was 39.8 µM (active).

As to `CC(C)(C)C(=O)NC(=S)Nc1ccc(C(F)(F)F)cc1`, the Potency result was “inactive”.

As to `O=C(COC(=O)c1cc(O)nc2ccccc12)NCc1ccc(Cl)cc1`, the Potency entry is “inactive”.

For `CN(C)S(=O)(=O)c1ccc(Cl)c(NC(=O)COC(=O)CNS(=O)(=O)c2c(F)cccc2F)c1`, the Potency entry is “inactive”.

Take `c1ccc(-c2nnc(SCC3CCCCO3)nc2-c2ccccc2)cc1` (configuration not stated): the Potency result was “inactive”.

Take `CC(=O)N1CCN(c2ccc(NC(=O)c3cccc(F)c3)cc2)CC1`: the Potency entry was “inactive”.

As to `Cc1cccc2cc3c(N)c(C(=O)N4CCc5ccccc54)sc3nc12`, the Potency entry was “inactive”.

On to `Cc1cccc(NC(=O)c2cc(Cl)nc3ccccc23)n1`, for which the Potency result was “inactive”.

Turning to `[O-][n+]1c(-c2ccccc2)c(O)nc2ccccc21`, the Potency result was “inactive”.

On to `FC(F)Oc1ccc(/C=N/NC(=S)Nc2cc(C(F)(F)F)ccc2Cl)cc1`, for which the Potency is 39.8 µM (active).

`O=C1c2ccccc2-c2ccc(C(=O)N3CCCCC3)cc21`: the Potency result was “inactive”.
